From PubChem BioAssay (NCI)
The panel holds about 83,000 compounds, 20% with a hit somewhere; the sample as a whole holds those more often.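 Activity criterion: percent growth below 10, measured after cells in 96-well plates were exposed to a single compound concentration for 48 hours.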 A number with no mark means an inactive call. Active and inactive are the calls of the source.

The compounds below were run on MDA-MB-468 breast (assay: NCI-60 one-dose screen, 48 h (100 = growth as untreated, 0 = no growth, -100 = all killed)). Conditions: 10 µM unless noted.
COc1cc(-c2cc(/C=C/C(=O)c3ccc(N)cc3)[nH]n2)cc(OC)c1OC was tested, and the growth was -47.7% (active).
COc1ccc2nc(C)cc(Nc3ccccc3O)c2c1 showed a growth of 63.5%.
With O=C1CCc2c(sc3[nH]c(=S)n(-c4cc(C(F)(F)F)cc(C(F)(F)F)c4)c(=O)c23)C1 the growth was -14.2% (active).
